In PubChem BioAssay:
“And” between values parts separate entries of the source, which are not always exact repeats. Equal values may be shown once. The source made the active and inactive calls.

Assays:
[1] = system: PRMT1 (protein arginine N-methyltransferase 1); experiment: PRMT1 binders on small-molecule microarrays, primary screen, biochemical, small-molecule microarray, 635 nm fluorescence (AID 1088); conditions: small-molecule microarray binding, higher = more signal;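 note: binding of Prmt1 protein to compounds spotted on small-molecule microarray slides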
[2] = yeast growth modulation, basal conditions, primary screen, YJM789 clinical isolate, OD600, 24 h (AID 1089);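 note: growth of clinical yeast isolate S. cerevisiae YJM 789 seeded 1000 cells per well; test concentration not given here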; conditions: S. cerevisiae YJM789 growth, higher = more signal, called active from +8 up or from −8 down
[3] = fission yeast growth modulation, primary screen, strain 972, OD600, 24 h, no modulator (AID 1090);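 note: basal condition with compound alone and no growth modifier present; test concentration not given here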; conditions: S. pombe 972 growth, higher = more signal, called active from +8 up or from −8 down
[4] = S. cerevisiae growth modulation with rapamycin, primary screen, strain BY4716, OD600, 96 h (AID 1091); conditions: higher = more signal, called active from +8 up or from −8 down; note: test concentration not given here
[5] = biological target: Torsin-1A-interacting protein 2 (Homo sapiens) (UniProt Q8NFQ8); experiment: LULL1 binders on small-molecule microarray, primary screen, cell lysate, human LULL1 lysate, 635/667 nm fluorescence (AID 1092); conditions: hLULL1 lysate binding, 635 nm fluorescence, higher = more signal;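 note: probe is lysate of COS7 cells overexpressing human LULL1; score merges per-feature 667 nm fluorescence with signal-to-noise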
[6] = E. coli growth modulation, two-sided OD650, primary screen, E. coli filamentation project, strain DRC41, 24 h (AID 1093); conditions: OD650, 24 h, higher = more signal, called active from +8 up or from −8 down;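 note: MC1000 strain lacking acrAB efflux and sulA so SOS filamentation is blocked; test concentration not given here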
[7] = small-molecule microarray binders of probe aLefty2, primary screen, biochemical, biotinylated probe, 635/667 nm fluorescence (AID 1094); conditions: higher = more signal;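 note: score merges spot fluorescence near 667 nm with spot signal-to-noise ratio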
[8] = system: Noggin (protein binding on small-molecule microarray); experiment: Noggin binders on small-molecule microarray, primary screen, biochemical, 635/667 nm fluorescence (AID 1095); conditions: 635 nm fluorescence, higher = more signal;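 note: score merges 667 nm feature fluorescence with signal to noise over triplicate slides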
[9] = biological target: Neurogenic locus notch homolog protein 3 (Homo sapiens) (UniProt Q9UM47); experiment: NOTCH3 binders on small-molecule microarray, primary screen, biochemical, 635/667 nm fluorescence (AID 1096); conditions: NOTCH3 binding, 635 nm fluorescence, higher = more signal
[10] = small-molecule microarray binders of probe aEGFR, primary screen, biochemical, biotinylated probe, 635/667 nm fluorescence (AID 1097); conditions: higher = more signal;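 note: probe is a biotinylated anti-EGFR antibody binding compounds printed on slides; score combines fluorescence near 667 nm and signal to noise of each spot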
[11] = system: Plasmodium falciparum Sir2 (PF13_0152, Sir2A); experiment: pfSir2 binders on small-molecule microarrays, primary screen, biochemical, small-molecule microarray, 635 nm fluorescence (AID 1098); conditions: small-molecule microarray binding, fluorescence 635 nm; higher = more signal;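 note: score merges spot fluorescence intensity with its signal-to-noise ratio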
[12] = small-molecule microarray binders of probe aDKK1, primary screen, biochemical, biotinylated probe, 635/667 nm fluorescence (AID 1099); conditions: higher = more signal;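 note: score merges 667nm spot fluorescence with signal to noise across triplicate slides; reference of the scale not given here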
[13] = small-molecule microarray binders of probe aCHRDL2, primary screen, biochemical, biotinylated probe, 635/667 nm fluorescence (AID 1100); conditions: higher = more signal
[14] = splicing luciferase reporter signal modulators, primary screen, spliceosome inhibition project, cell-based, HEK293, splice +/- reporter (AID 1101); conditions: luminescence, 24 h, higher = more signal, called active from +8 up or from −8 down;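 note: HEK293 cells carrying a splicing-competent luciferase reporter gene; test concentration not given here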
[15] = biological target: Fibroblast growth factor 10 (Homo sapiens) (UniProt O15520); experiment: FGF10 binders on small-molecule microarrays, primary screen, biochemical, small-molecule microarray, 635 nm fluorescence (AID 1102); conditions: FGF10 binding, fluorescence 635 nm, higher = more signal
[16] = system: glycogen synthase kinase-3 (GSK3A per assay name; protocol says GSK3B); experiment: GSK3 binders on small-molecule microarrays, primary screen, biochemical, small-molecule microarray, 635 nm fluorescence, GSK3A (AID 1103); conditions: small-molecule microarray binding, fluorescence 635 nm; higher = more signal; note: the record names both GSK3A and GSK3B
[17] = biological target: Epidermal growth factor receptor (Homo sapiens) (UniProt P00533); experiment: EGFR binders on small-molecule microarrays, primary screen, biochemical, small-molecule microarray, 635 nm fluorescence (AID 1104); conditions: EGFR binding, higher = more signal;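 note: score merges 667 nm emission intensity with spot signal to noise over triplicate slides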
[18] = biological target: Follistatin-related protein 3 (Homo sapiens) (UniProt O95633); experiment: FSTL3 binders on small-molecule microarrays, primary screen, biochemical, small-molecule microarray, 635 nm fluorescence (AID 1105); conditions: FSTL3 binding, higher = more signal;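 note: score merges emission near 667 nm and signal to noise per printed spot across three slides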
[19] = biological target: Dickkopf-related protein 1 (Homo sapiens) (UniProt O94907); experiment: DKK1 binders on small-molecule microarrays, primary screen, biochemical, small-molecule microarray, 635 nm fluorescence scan (AID 1106); conditions: DKK1 binding, higher = more signal;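 note: score merges emission near 667 nm with signal to noise over three replicate slides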
[20] = system: Inhibin beta A chain (activin A); experiment: INHBA (activin A) binders on microarrays, primary screen, biochemical, small-molecule microarray, 635 nm fluorescence scan (AID 1107); conditions: small-molecule microarray binding, higher = more signal;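 note: mouse activin A protein probed at 4.33 µg/mL on printed slides; score merges bound-protein fluorescence near 667 nm with spot signal-to-noise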

Epidermal growth factor receptor (Homo sapiens), sequence (P00533 whole entry, looked up): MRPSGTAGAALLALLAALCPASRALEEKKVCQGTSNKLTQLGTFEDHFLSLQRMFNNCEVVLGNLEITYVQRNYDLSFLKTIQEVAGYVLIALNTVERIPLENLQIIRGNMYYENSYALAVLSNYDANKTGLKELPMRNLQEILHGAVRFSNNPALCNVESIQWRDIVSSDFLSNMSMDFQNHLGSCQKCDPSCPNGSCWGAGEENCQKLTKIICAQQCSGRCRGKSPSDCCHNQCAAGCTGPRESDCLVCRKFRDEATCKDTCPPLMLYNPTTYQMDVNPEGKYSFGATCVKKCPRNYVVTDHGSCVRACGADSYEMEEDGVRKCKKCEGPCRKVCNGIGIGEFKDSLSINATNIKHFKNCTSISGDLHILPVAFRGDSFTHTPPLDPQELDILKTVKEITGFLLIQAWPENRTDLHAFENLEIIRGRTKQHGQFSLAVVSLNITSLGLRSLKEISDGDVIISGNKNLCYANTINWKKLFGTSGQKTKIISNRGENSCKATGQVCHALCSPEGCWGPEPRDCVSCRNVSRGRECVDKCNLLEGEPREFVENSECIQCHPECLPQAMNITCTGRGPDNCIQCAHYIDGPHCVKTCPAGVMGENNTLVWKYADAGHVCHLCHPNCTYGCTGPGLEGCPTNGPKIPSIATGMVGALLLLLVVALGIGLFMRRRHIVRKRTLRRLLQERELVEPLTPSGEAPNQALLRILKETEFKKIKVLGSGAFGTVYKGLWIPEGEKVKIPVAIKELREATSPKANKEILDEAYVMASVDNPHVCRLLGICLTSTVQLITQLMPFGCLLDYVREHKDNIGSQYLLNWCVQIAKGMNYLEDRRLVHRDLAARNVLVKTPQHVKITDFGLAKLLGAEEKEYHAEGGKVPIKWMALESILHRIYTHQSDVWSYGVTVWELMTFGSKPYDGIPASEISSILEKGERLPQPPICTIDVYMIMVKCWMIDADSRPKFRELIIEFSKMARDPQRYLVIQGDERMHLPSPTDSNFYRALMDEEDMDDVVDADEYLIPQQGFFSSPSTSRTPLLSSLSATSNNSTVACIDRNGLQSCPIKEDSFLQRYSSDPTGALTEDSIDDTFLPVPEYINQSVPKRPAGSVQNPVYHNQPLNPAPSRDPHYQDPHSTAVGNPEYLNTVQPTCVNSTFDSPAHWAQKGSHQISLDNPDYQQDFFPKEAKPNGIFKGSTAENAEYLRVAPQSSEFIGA
Neurogenic locus notch homolog protein 3 (Homo sapiens), sequence (Q9UM47 whole entry, looked up): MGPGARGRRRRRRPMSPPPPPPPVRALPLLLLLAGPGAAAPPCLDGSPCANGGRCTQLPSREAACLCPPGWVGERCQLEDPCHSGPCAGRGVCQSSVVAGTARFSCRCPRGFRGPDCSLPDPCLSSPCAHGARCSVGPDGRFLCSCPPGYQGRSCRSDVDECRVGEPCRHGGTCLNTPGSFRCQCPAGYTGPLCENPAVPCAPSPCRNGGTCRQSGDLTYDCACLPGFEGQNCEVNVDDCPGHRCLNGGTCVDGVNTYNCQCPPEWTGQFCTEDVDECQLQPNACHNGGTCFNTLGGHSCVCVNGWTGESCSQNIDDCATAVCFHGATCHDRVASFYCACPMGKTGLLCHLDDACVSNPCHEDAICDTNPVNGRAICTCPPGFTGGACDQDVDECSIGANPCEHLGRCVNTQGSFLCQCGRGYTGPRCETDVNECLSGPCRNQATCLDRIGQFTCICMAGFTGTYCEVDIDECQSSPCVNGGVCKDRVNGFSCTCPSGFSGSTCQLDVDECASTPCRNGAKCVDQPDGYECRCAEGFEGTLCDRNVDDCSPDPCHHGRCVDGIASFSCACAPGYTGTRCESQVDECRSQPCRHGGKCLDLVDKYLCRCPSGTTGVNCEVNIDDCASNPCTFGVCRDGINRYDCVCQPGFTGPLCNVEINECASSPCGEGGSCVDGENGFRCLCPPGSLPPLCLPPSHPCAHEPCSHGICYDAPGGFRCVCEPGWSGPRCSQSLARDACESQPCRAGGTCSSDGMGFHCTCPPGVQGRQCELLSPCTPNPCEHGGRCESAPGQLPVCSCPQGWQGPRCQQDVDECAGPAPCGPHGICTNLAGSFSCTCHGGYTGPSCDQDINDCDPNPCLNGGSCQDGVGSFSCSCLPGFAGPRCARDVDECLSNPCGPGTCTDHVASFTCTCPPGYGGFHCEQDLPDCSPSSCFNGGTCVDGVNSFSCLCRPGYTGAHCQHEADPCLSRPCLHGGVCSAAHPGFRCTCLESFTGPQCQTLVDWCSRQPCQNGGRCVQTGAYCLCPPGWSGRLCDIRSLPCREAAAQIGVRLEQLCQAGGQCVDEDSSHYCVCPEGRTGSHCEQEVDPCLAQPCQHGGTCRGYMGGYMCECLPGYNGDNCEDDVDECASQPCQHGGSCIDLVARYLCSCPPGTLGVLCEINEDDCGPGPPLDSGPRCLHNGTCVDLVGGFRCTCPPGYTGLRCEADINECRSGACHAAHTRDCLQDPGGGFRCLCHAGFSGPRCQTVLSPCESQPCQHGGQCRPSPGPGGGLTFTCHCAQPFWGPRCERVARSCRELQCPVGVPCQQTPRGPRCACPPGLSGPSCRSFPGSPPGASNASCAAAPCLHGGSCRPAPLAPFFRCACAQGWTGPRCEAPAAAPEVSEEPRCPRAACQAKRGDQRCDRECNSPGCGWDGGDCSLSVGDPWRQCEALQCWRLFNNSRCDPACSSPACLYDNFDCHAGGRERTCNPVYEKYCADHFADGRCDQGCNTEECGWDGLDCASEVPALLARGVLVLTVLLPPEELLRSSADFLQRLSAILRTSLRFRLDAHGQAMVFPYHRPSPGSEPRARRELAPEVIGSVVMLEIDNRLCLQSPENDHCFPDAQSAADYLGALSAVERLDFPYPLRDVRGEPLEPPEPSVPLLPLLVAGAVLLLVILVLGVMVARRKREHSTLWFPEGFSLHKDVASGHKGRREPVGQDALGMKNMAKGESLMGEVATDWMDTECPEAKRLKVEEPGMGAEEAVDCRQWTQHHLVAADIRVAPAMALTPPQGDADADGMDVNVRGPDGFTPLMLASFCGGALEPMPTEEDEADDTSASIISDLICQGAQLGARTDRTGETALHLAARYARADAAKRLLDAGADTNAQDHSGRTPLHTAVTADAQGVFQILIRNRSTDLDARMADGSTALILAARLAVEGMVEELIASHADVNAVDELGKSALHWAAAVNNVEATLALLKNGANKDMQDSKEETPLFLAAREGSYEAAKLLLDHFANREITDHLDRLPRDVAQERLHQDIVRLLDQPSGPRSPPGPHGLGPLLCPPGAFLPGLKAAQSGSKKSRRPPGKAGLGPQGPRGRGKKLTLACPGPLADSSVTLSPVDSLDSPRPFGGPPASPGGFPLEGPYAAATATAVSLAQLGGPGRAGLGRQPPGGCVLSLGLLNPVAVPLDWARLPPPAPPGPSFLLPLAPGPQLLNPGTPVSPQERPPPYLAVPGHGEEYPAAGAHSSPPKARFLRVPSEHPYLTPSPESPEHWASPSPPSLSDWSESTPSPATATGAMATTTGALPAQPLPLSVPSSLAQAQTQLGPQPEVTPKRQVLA
Fibroblast growth factor 10 (Homo sapiens), sequence (O15520 whole entry, looked up): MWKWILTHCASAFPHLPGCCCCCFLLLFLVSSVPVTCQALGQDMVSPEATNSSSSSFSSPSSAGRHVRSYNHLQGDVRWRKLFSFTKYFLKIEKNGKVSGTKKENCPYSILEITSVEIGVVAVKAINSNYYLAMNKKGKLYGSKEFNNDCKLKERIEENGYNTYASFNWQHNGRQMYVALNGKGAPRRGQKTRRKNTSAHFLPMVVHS
Torsin-1A-interacting protein 2 (Homo sapiens), sequence (Q8NFQ8 whole entry, looked up): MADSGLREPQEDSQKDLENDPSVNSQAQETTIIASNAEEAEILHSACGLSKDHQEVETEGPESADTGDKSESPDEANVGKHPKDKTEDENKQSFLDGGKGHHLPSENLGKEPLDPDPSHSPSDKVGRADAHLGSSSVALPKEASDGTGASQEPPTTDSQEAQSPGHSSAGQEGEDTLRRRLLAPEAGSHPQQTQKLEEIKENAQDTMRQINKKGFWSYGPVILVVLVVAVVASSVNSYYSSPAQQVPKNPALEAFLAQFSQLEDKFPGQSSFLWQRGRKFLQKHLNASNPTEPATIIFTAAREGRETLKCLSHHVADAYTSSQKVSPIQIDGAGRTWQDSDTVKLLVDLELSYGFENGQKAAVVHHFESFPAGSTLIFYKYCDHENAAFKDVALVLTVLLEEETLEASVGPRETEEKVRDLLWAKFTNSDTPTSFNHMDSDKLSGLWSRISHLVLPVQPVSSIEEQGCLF
Follistatin-related protein 3 (Homo sapiens), sequence (O95633 whole entry, looked up): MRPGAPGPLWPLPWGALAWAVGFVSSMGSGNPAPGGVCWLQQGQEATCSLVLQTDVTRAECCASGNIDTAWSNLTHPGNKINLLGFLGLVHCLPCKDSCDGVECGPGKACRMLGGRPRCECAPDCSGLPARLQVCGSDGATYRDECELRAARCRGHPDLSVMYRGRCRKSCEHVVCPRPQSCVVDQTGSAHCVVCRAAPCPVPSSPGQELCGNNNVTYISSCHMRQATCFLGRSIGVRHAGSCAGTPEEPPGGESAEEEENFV
Dickkopf-related protein 1 (Homo sapiens), sequence (O94907 whole entry, looked up): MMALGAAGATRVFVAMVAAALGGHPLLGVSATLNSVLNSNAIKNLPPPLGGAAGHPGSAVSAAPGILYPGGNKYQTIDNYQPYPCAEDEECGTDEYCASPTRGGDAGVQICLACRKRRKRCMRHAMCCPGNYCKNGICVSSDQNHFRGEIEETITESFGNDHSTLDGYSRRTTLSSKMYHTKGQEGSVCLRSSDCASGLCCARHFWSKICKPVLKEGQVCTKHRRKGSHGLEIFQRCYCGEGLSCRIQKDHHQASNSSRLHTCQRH

Row | Compound | composite z-score [1] | z-score [2] | z-score [3] | z-score [4] | composite z-score [5] | z-score [6] | composite z-score [7] | composite z-score [8] | composite z-score [9] | composite z-score [10] | composite z-score [11] | composite z-score [12] | composite z-score [13] | z-score [14] | composite z-score [15] | composite z-score [16] | composite z-score [17] | composite z-score [18] | composite z-score [19] | composite z-score [20]
1 | C=C[C@@H](C)[C@H](O)c1ccc(O)c2ccccc12 | 0.849 and -0.813 | -0.647 (inactive) and -0.84 (inactive) | -7.96 (inactive) and -7.6 (inactive) | 3.63 (inactive) and 2.2 (inactive) | 1.26 and 0.149 | 1.32 (inactive) and 0.1 (inactive) | -0.254 and -0.233 | 0.753 and -0.896 | -0.0801 and -1.72 | -0.244 and -0.399 | 1.09 and 0.905 | -0.493 and -0.379 | -0.289 and 0.255 | 0.126 (inactive) and 0.292 (inactive) | -0.309 and -0.862 | -0.347 and -0.958 | 0.617 and -0.987 | 0.294 and -0.579 | 0.481 and -0.33 | 1.53 and 1.13
2 | C=CCN(CCCCC)C(=O)C1N(c2ccc(CCO)cc2)C(=O)C2C(C(=O)O)C3C=CC21O3 (stereo not given) | -0.303 and -0.476 | 0.0099 (inactive) and -0.194 (inactive) | -0.804 (inactive) and 0.336 (inactive) | -0.231 (inactive) and -0.137 (inactive) | -0.379 and 0.173 | 0.287 (inactive) and 1.11 (inactive) | -0.0374 and 0.699 | -1.73 and -1.08 | -0.636 and -0.651 | -0.233 and -0.145 | 0.122 and -0.0398 | -0.244 and -0.184 | 0.976 and 0.99 | -0.296 (inactive) and 0.494 (inactive) | -1.01 and -1.64 | -1.29 and -1.34 | -1.23 and -1.1 | -0.937 and -1.43 | -1.6 and -1.19 | -1.49 and -1.34
3 | CCOC(=O)c1ccc(NC(=O)O[C@H]2[C@H](OC(=O)Nc3ccccc3)[C@@H](OC(=O)Nc3ccccc3)[C@@H](OC)O[C@@H]2CO)cc1 | 1.53 and 1.54 | 1.77 (inactive) and 1.97 (inactive) | 1.07 (inactive) and 1.71 (inactive) | 4.37 (inactive) and 7.27 (inactive) | 3.22 and 3.23 | -0.221 (inactive) and -1 (inactive) | 0.244 and 0.0626 | 0.893 and 0.71 | 1.02 and 1.08 | 0.145 and 0.11 | 1.54 and 1.64 | 1 | 0.861 and 0.911 | 1.59 (inactive) and -0.984 (inactive) | 1.13 and 1.42 | 1.24 and 1.34 | 0.329 and 0.0234 | 1.34 and 1.42 | 0.414 and 0.17 | 0.375 and 0.563
4 | C=CCN1C(=O)[C@]2(O[C@H](CCn3cc(CCO)nn3)[C@@H]([Si](C)(C)c3ccc(OC)cc3)[C@@H]2C)c2cc(N3C(=O)c4cccc5cccc3c45)ccc21 | 1.27 and 1.46 | 1.25 (inactive) and 0.648 (inactive) | 1.82 (inactive) and 1.64 (inactive) | 36.8 (active) and 36.6 (active) | 1.73 and 1.57 | 1.43 (inactive) and 0.793 (inactive) | -0.166 and -0.177 | 0.708 and 0.778 | 0.644 and 0.979 | -0.0828 and -0.238 | 0.306 and 1.07 | -0.206 and -0.233 | -0.106 and -0.142 | -4 (inactive) and -3.52 (inactive) | 0.726 and 1.05 | 0.26 and 0.521 | -0.0684 and -0.247 | 0.228 and 0.181 | -0.0095 and -0.0589 | 0.538 and 0.516
5 | CN1C(=O)C2CC=C([C@H]3Oc4ccccc4S(=O)(=O)N4CCC[C@@H]34)CC2C1=O (stereo not given in full) | -0.525 and -1.12 | -0.243 (inactive) and 0.235 (inactive) | 0.0646 (inactive) and 0.0942 (inactive) | 0.579 (inactive) and 0.0211 (inactive) | -0.781 and -0.674 | 0.108 (inactive) and -0.089 (inactive) | -0.163 and -0.0719 | -0.487 and 0.281 | -0.977 and -1.16 | -0.199 and -0.165 | 0.149 and 0.302 | -0.226 and -0.273 | -0.344 and -0.424 | 0.776 (inactive) and 0.117 (inactive) | -0.575 and -0.066 | -0.913 and -0.794 | -0.297 and -0.148 | -0.837 and -0.641 | 0.0379 and 0.305 | 0.315 and 0.808
6 | C=CCN(CCCCC)C(=O)C1N(CCOCCO)C(=O)C2C(C(=O)O)C3C=CC21O3 (stereo not given) | -1.77 and -0.751 | 0.322 (inactive) and 0.513 (inactive) | 0.0056 (inactive) and 0.398 (inactive) | 0.912 (inactive) and 1.09 (inactive) | 0.0037 and 0.198 | -0.45 (inactive) and -0.546 (inactive) | -0.0617 and -0.142 | -1.17 and -2.1 | -0.574 and -1.05 | -0.275 and -0.367 | 0.128 and 1.72 | -0.344 and -0.208 | 0.77 and 0.925 | 0.8 (inactive) and 1.24 (inactive) | -1.48 and -1.61 | -1.97 and -0.615 | -1.74 and -1.79 | -1.54 and -1.58 | -2.58 and -3.23 | -1.97 and -1.95
7 | O=c1n(-c2ccccc2)c(=O)n2n1CC[C@@H]1C(=NOC[C@@H](O)COCc3ccco3)[C@H]3O[C@H]3[C@@H](O)[C@@H]12 | 1.23 and -0.267 | -0.188 (inactive) and 0.0291 (inactive) | -0.7 (inactive) and 0.498 (inactive) | 0.0488 (inactive) and 0.801 (inactive) | 0.264 and -1.26 | -0.517 (inactive) and 0.0684 (inactive) | -0.107 and -0.0797 | 1.06 and 0.325 | 0.827 and -0.585 | -0.139 and -0.0512 | 0.981 and 1.38 | -0.418 and -0.503 | -0.929 and -0.662 | -1.51 (inactive) and 0.0711 (inactive) | 0.526 and -0.556 | 0.605 and -0.449 | 0.634 and 0.518 | 0.973 and 0.426 | 1.24 and 0.48 | 0.467 and 0.442
8 | C=CCN(C(=O)C(c1cccs1)N(C(=O)/C=C\C(=O)O)c1c(Cl)cccc1CO)c1ccc(OC)cc1 (stereo not given) | -0.517 and -1.02 | -0.521 (inactive) and 0.247 (inactive) | -1.88 (inactive) and -0.83 (inactive) | -1.51 (inactive) and -0.982 (inactive) | 3.16 and 0.422 | 1.67 (inactive) and -0.311 (inactive) | 0.018 and 0.522 | -3.84 and -2.48 | -1.02 and -1.39 | -0.238 and -0.121 | 1.67 and 0.504 | 0.218 and 1.01 | 1.24 and 1.27 | -1.13 (inactive) and -0.482 (inactive) | -1.5 and -1.19 | -0.625 and -0.907 | -2.29 and -1.02 | -2.23 and -1.78 | -4.06 and -2.06 | -0.828 and -0.09
